Compounds with a hit are over-represented: about 1.8% of the library has one in this group of screens.
VHR inh abs: VHR1 phosphatase inhibitors, primary screen, biochemical, absorbance, uHTS | hit rate 0.52% among 290,000 | Dual specificity protein phosphatase 3 (Homo sapiens), P51452 | inhibition, % at 13.3 µM | recombinant VHR phosphatase, pNPP absorbance; in the data active = inhibition above about 50%
PrPC surface inh: inhibitors of human cell surface prion protein PrPC, primary screen, cell-based, TR-FRET; Major prion protein (Homo sapiens), P04156; TR-FRET read-out; inhibition, % at 13.8 µM; hit rate 0.43% among 370,000; in the data active = inhibition above about 24%; note: 0% = median of the test wells and 100% = reference compound wells
CCHF vOTU inh: CCHFV vOTU protease inhibitors, primary screen, biochemical, Pep-AMC substrate, fluorescence; Crimean-Congo hemorrhagic fever virus L polyprotein viral ovarian tumor (vOTU) protease …; AID 651958, 2012; inhibition, % at 11.5 µM; hit rate 0.55% among 370,000; in the data active = inhibition above about 30%; note: 0% = vehicle wells with enzyme and 100% = no enzyme wells
Y pestis TopoI: Yersinia pestis topoisomerase I inhibitors, primary screen, biochemical, cleavage product accumulation, plate reader, single point; DNA topoisomerase I (Yersinia pestis CO92); Y. pestis Topo-I cleavage product accumulation; activity, % at 10 µM; hit rate 0.064% among 360,000; AID 504884, 2011; in the data active = activity above about 50%, passing the limit was not always enough
MazEF act: activators of E. coli MazEF toxin-antitoxin RNase, primary screen, biochemical, fluorescence, uHTS; Endoribonuclease toxin MazF (Escherichia coli (strain K12)), P0AE70; FAM/BHQ RNA-DNA oligo cleavage fluorescence, 5 h; activation, % at 20 µM; hit rate 0.32% among 350,000; AID 504720, 2011; in the data active = activation above about 50%
Vc quorum ag: inducers of Vibrio cholerae quorum light production without autoinducers, primary screen, BH1578 luxS cqsA deficient, single point; V. cholerae BH1578 lux reporter, luminescence, 6 h; AID 588436, 2011; hit rate 0.16% among 350,000; activation, % at 18.7 µM; in the data active = activation mostly above about 9.7%, no sharp cut-off
PrPC TRFRET cf: confirmation of inhibitors of cell surface human prion protein, confirmation, cell-based, TR-FRET | shares compounds with PrPC surface inh | hit rate 65% among 1,500 | cell surface PrPC level | inhibition, % at 13.8 µM; in the data active = inhibition above about 25%
LD9 cytotox: cytotoxicity in LD9 cells, cytotoxicity control for cell surface PrPc inhibitor project, cell-based, luminescence, high throughput | hit rate 29% among 1,500 | luminescence viability | AID 743201, 2013 | shares compounds with PrPC surface inh | inhibition, % at 13.8 µM; in the data active = inhibition above about 9.5%
* hit, by the source's call.

`Cc1ccc(CN2CCCCC(NC(=O)Nc3ccccc3-c3ccccc3)C2=O)cc1` (centres undefined) gave PrPC surface inh 30*, CCHF vOTU inh 14, PrPC TRFRET cf 18 and LD9 cytotox -3.
CCCOc1ccc(Oc2ccc(S(=O)(=O)N3CCN(C)CC3)cn2)cc1 was read as PrPC surface inh 8, CCHF vOTU inh 19, Y pestis TopoI 5, MazEF act 2 and Vc quorum ag 3.
For CCC1=C(CC2NCCc3ccccc32)CC2c3cc(OC)c(OC)cc3CCN2C1 (centres undefined) the results were PrPC surface inh 76*, CCHF vOTU inh -4, Y pestis TopoI 5, MazEF act -36, Vc quorum ag 11, PrPC TRFRET cf 83* and LD9 cytotox 28*.
Cc1csc(NC(=O)c2cc3c(C)nn(Cc4ccccc4Cl)c3s2)n1 was read as VHR inh abs 7, PrPC surface inh 33*, CCHF vOTU inh 0, Y pestis TopoI 1, MazEF act -4, Vc quorum ag -4, PrPC TRFRET cf 24 and LD9 cytotox -1.
`C#CCn1cc(/C=N/Nc2nc3ccccc3[nH]2)c2ccccc21` gave VHR inh abs -28, PrPC surface inh 36*, CCHF vOTU inh 8, Y pestis TopoI -18, MazEF act 6, Vc quorum ag inactive, PrPC TRFRET cf 10 and LD9 cytotox 19*.
CC(=O)Nc1ccc(OCc2cn(CC(=O)c3ccc(O)cc3)nn2)cc1 was read as PrPC surface inh 0, CCHF vOTU inh 0, Y pestis TopoI -7, MazEF act 3 and Vc quorum ag 1.
CC(C)N1CCCCC(NC(=O)c2cccc(C(F)(F)F)c2)C1=O (centres undefined) was read as PrPC surface inh 3 and CCHF vOTU inh 8.
COc1ccccc1Cn1c(=S)[nH]c2cc(C(=O)N3CC(C)CC(C)C3)ccc2c1=O (centres undefined) was read as PrPC surface inh -9, CCHF vOTU inh -4, Y pestis TopoI 18, MazEF act 0 and Vc quorum ag inactive.
Screening CCOC(=O)C1=NOC(C(=O)Nc2cc(C)cc(C)c2)(C(=O)C2CC2)C1 (centres undefined) returned PrPC surface inh 10 and CCHF vOTU inh -2.
COc1cccc(-c2cnc3c(NC(C)=O)cc(-c4cccc(C(=O)NCCO)c4)cn23)c1 was read as PrPC surface inh 6, CCHF vOTU inh -2, Y pestis TopoI 8 and Vc quorum ag inactive.
O=C(OCC12CC3CC(CC(C3)C1)C2)c1ccc(NCc2cc(O)ccc2O)cc1 was read as PrPC surface inh 25*, CCHF vOTU inh 3, Y pestis TopoI -19, MazEF act 15, Vc quorum ag -1, PrPC TRFRET cf 26* and LD9 cytotox 22*.
Screening CCC(=O)NC(c1ccc(Cl)cc1Cl)c1ccc2cccnc2c1O (centres undefined) returned VHR inh abs 38, PrPC surface inh 28*, CCHF vOTU inh -12, Y pestis TopoI -6, MazEF act -3, Vc quorum ag inactive, PrPC TRFRET cf 21 and LD9 cytotox 25*.
`Cc1cc(OCC(C)C)ccc1/C(O)=C1/C(=O)C(=O)N(Cc2cccnc2)C1c1ccncc1` (centres undefined) gave VHR inh abs 18, PrPC surface inh 35*, CCHF vOTU inh 10, Y pestis TopoI -1, MazEF act 7, PrPC TRFRET cf 54* and LD9 cytotox 0.
For COc1ccc(-n2c(SCC(=O)NCC3CCCO3)nnc2-c2ccncc2)cc1 (centres undefined) the results were PrPC surface inh 0 and CCHF vOTU inh 1.
For Cc1ccc(-c2nc3ccc(C)cn3c2CC2CCCCC2)cc1 the results were PrPC surface inh 1 and CCHF vOTU inh 19.
N#CC(=C1N=c2ccccc2=N1)c1c(O)[nH]c2ccccc12 was read as VHR inh abs 23.
O=C(COc1ccc2ccccc2c1Br)Nc1ccncc1 was read as VHR inh abs -9, PrPC surface inh 60*, CCHF vOTU inh 15, Y pestis TopoI 23, MazEF act 31, Vc quorum ag 3, PrPC TRFRET cf 69* and LD9 cytotox 8.
O=C1C(=O)N(CCCn2ccnc2)C(c2cccc(Br)c2)/C1=C(\O)c1ccc2c(c1)OCCO2 (centres undefined) was read as VHR inh abs 4, PrPC surface inh 30*, CCHF vOTU inh 19, Y pestis TopoI 8, MazEF act -6, Vc quorum ag inactive, PrPC TRFRET cf 43* and LD9 cytotox 1.
For CC1CCC(NC(=O)CNC(=O)Cc2cccc3ccccc23)CC1 (centres undefined) the results were VHR inh abs 38, PrPC surface inh 31*, CCHF vOTU inh 15, Y pestis TopoI 22, MazEF act 4, Vc quorum ag 0, PrPC TRFRET cf 0 and LD9 cytotox -5.
`CCn1c(=O)n(CC(=O)N2CCCN(Cc3ccccc3)CC2)c(=O)c2ccccc21` gave PrPC surface inh 1 and CCHF vOTU inh -7.
`COCCCNC(=O)CCN1N=C(c2ccccc2)CCC1=O` gave VHR inh abs -1, PrPC surface inh 6, CCHF vOTU inh -8, Y pestis TopoI -3, MazEF act 11 and Vc quorum ag inactive.
Screening O=C(COc1ccc2ccccc2c1Br)Nc1cccnc1 returned VHR inh abs 6, PrPC surface inh 48*, CCHF vOTU inh 0, Y pestis TopoI -12, MazEF act 2, Vc quorum ag inactive, PrPC TRFRET cf 68* and LD9 cytotox -3.
CC(=O)Nc1cccc(NC(=O)CSc2nc(=O)n3cccc(C)c3n2)c1 was read as PrPC surface inh 6, CCHF vOTU inh 17, Y pestis TopoI 7, MazEF act 3 and Vc quorum ag 0.

Compound activity (PubChem BioAssay)
